DRD3 antagonist = blocks the human D3 dopamine receptor. P35462. D3R cells, DiscoveRx beta-arrestin luminescence, antagonist mode; active compounds read low. max response, negative = inhibition, %. 360,000 tested, 2.5% active. AID 652054; in the data active means max response below about -50%; inconclusive means no clear call, values can overlap the other calls; further: on the % scale 0 is the no-effect control and ±100 the full control effect
Target sequence (P35462 whole entry, looked up): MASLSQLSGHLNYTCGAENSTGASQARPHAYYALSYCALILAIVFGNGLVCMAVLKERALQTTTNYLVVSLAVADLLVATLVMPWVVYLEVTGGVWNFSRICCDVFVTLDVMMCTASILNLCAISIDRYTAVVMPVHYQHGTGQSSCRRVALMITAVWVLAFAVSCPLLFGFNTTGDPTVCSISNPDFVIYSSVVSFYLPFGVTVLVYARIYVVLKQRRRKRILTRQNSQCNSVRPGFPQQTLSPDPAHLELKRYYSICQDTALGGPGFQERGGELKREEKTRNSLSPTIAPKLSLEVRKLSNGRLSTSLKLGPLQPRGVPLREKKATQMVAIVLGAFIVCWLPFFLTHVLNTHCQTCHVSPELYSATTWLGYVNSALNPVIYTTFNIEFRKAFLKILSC
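Cells expressing the human receptor were seeded at 1500 cells/well, incubated overnight at 37 degrees C in 5% CO2, then exposed to library compounds with dopamine controls for 90 minutes at 37 degrees C before luminescent detection.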
TGFb SMAD3 inh = inhibitors of TGF-b signaling. HepG2 CAGA-GFP TGF-b/SMAD3 reporter, GFP fluorescence, 18 h; TGF-beta stimulated, 500 pg/mL final. Potency, µM (highest dose often 46.1 µM), for the others: top-dose activity, negative = inhibition, usual class: inhibitors. 410,000 tested, 1.2% active; further: potency means the concentration at half of the fitted maximal effect; on the % scale 0 is the no-effect control and ±100 the full control effect; nearly all actives have a fitted effect of over 65% in size
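First, reporter cells (HEPG2 CAGA-GFP) rested 2 h at 37 degrees C. Next, compounds were pinned in and TGF-beta added to 500 pg/mL final. After 18 h, GFP was imaged per cell and summed per well.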
ATXN2 expr inh = ATXN2 expression inhibition. HEK-293 ATXN2-luciferase reporter, luminescence, 24 h. Potency, µM (top dose mostly 57 µM), without a hit: at the top dose activity change, negative = inhibition, actives largely listed as inhibitors. 360,000 tested, 0.72% active. AID 1745845; further: potency means the concentration at half of the fitted maximal effect; on the % scale 0 is the no-effect control and ±100 the full control effect; nearly all actives have a fitted effect of over 55% in size
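ATXN2-luciferase reporter cells (luciferase flanked by upstream and downstream ATXN2 gene portions) were treated 24 h at 37 °C with compounds at up to 57 uM. SteadyGlo luminescence gave expression; GF-AFC fluorescence gave viability.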
S2 tox = reduces viability in counter-screen for ATXN expression inhibitors; S2 cells (HEK-293 line with an ATXN2-luciferase reporter) viability, CellTiter-Fluor protease fluorescence, 24 h; 400,000 tested, 0.49% active; Potency, µM (series often up to 56.7 µM), actives largely listed as cytotoxic; AID 651635; further: potency means the concentration at half of the fitted maximal effect; nearly all actives have a fitted effect of over 40% in size
HepG2 tox = kills HepG2 cells in TGF-b inhibitor counter-screen | AID 588856 | HepG2 CAGA-GFP viability, ATP luminescence, 18 h | 410,000 tested, 0.76% active | Potency, µM (series often up to 46.1 µM), inactives show at the top dose activity change, negative = cytotoxicity, most hits filed as cytotoxic; further: potency means the concentration at half of the fitted maximal effect
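HepG2 CAGA-GFP cells (1000/well, DMEM with 1% FBS) received compound, then TGF-beta at 500 pg/mL final, and were incubated 18 hours at 37 degrees C. Viability was read by CellTiter-Glo luminescence. Media-only wells were set as complete cell-killing and DMSO as no toxicity.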
DRD3 agonist = activates the human D3 dopamine receptor; 410,000 tested, 0.58% active; D3R DiscoveRx beta-arrestin cells, luminescence, 90 min; max activation, %; in the data active means max activation above about 30%; further: 0% is about no effect
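Agonist mode: compounds and dopamine controls were applied to plated cells for 90 min at 37 degrees C after an overnight attachment at 1500 cells/well. Luminescent read-out followed 30 - 60 minutes at room temperature with DiscoveRx detection reagent.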
* = called active by the depositor; i = inactive; ? = inconclusive; · = no result given; ! = not active in a repeat; [ ] = remark or other dose. This is a sample that favours compounds with a hit; in the whole collection about 4.7% have one here. Unless noted, the call rests on the fitted dose curve; in most records, active means well fitted curve in the direction sought with a large enough effect; inconclusive means small, poorly fitted or top-dose-only effect, or another doubt; inactive means no such curve, though single readings can be large; an effect the other way counts as inactive or inconclusive.

SMILES | DRD3 antagonist | TGFb SMAD3 inh | ATXN2 expr inh | S2 tox | HepG2 tox | DRD3 agonist
Oc1c(Cl)cc(Cl)cc1C=Nc1ccc2c(c1)OCCO2 | -51.6* | -1.8% | -4.9% | i | -13.0% | -18.0
COc1ccc(C(=O)NNC(=O)CSc2nnc(-c3ccc(O)cc3)n2C)cc1 | 4.9 | -3.8% | 1.1%[11.3 µM] | i | -2.1% | -1.5
CCOc1ccc(NC(=O)C(=O)NCCN2CCN(S(=O)(=O)c3ccccc3)CC2)cc1 | -0.6 | -17.1% | -11.1% | i | 2.1% | 0.0
COc1ccc(-c2[nH]nc3nc(N4CCN(C(=O)c5ccoc5)CC4)cc(C(F)(F)F)c23)cc1 | 22.4 | ? | 20µM* | 20µM* | -38.7% | 13.5
CC1CCN(C(=O)c2[nH]cnc2C(=O)NCC(=O)OC(C)(C)C)CC1 | 9.8 | -3.9% | 8.4% | i | -23.1% | -12.9
CCCC1=Nc2cc(C(=O)NCCCN3CCN(C)CC3)ccc2Sc2ccccc21 | -2.3 | -4.4% | · | ? | -63.4% | -5.1
Cc1ccc(N=Nc2c(C)[nH]n(C(N)=S)c2=O)cc1C | -12.3 | -5.0% | 123.3% | i | -1.8% | 4.0
Cc1cc(=O)[nH]c(N/N=C/c2ccccc2C(F)(F)F)n1 | 4.5 | 4.7% | 1.4% | i | -0.9% | 6.9
CCCCCCCCCCCCCCCC[N+](C)(C)Cc1ccccc1 | · | · | 31.6µM* | 35.5µM* | · | -10.6
O=C(c1ccc(CSc2nc3ccncc3n2Cc2ccc(F)cc2)cc1)N1CCCCCC1 | · | ? | -24.4% | ? | -60.3% | 7.7
C=C(CC[C@@H](O)C(C)(C)O)[C@H]1CC[C@]2(C)[C@@H]1CCC1[C@@]3(C)CCC(=O)C(C)(C)C3CC[C@]12C (stereo partly specified) | 18.7 | 2.9% | -8.9% | i | -16.8% | 42.8*
CNCCOc1ccccc1C(C)(C)C | -54.1* | -0.4% | -7.3% | i | -10.3% | -61.1
COC(=O)C1[C@H]2SC(C)(C)C(C(=O)OC)N2C(=O)N1Cc1ccccc1 (stereo partly specified) | · | -27.4% | · | · | -7.3% | ·
CC(C)(C)C1CCC(CN2C(Nc3ccccc3)=NC[C@@H]2Cc2ccccc2)CC1 (stereo partly specified) | ? | ? | ? | · | 12.6µM* | -35.9
COc1ccccc1N1CCN(C2CCCN(C(=O)CN3CCCCC3=O)C2)CC1 (stereo unspecified) | -14.8 | 0.0% | -9.7% | i | -31.0% | -19.9
O=C(c1ccccc1F)N1CCN(Cc2ccc3c(c2)OCO3)CC1 | -67.4* | -4.4% | -25.3% | i | -2.8% | -11.8
COC(=O)c1ccc(C(=O)OC)c(NC(=O)c2c(-c3ccccc3)c(-c3ccccc3)nn(C)c2=O)c1 | · | 0.0% | · | · | -3.8% | 8.2
OC(c1ccccc1)(c1nc(-c2ccc(Cl)cc2)cs1)C(F)(F)F (stereo unspecified) | -18.3 | ? | -1.8% | ? | 15.8µM* | -2.3
O=C(CSc1nc(O)c(C(c2ccccc2)c2ccccc2)c(=O)[nH]1)N1CCOCC1 | -62.3* | 0.4% | 4.3% | i | -10.6% | -17.7
O=C1CC(c2ccc(S(=O)(=O)NCc3ccccc3)cc2)CN1 (stereo unspecified) | -16.1 | 0.4% | -10.0% | i | -17.1% | 1.2
Cc1cccc(-n2ncc3c(N4CCCCCC4)ncnc32)c1 | · | -4.2% | · | · | -25.3% | 3.8
O=C(NCCCN1CCN(c2ccc(F)cc2)CC1)c1cc2c(s1)-c1ccccc1OC2 | · | ? | 28.2µM* | ? | -84.5% | -16.7
CN(C)c1ccc(/C=N/N2C(=S)SC(C)(C)C2N(O)C(=O)Nc2ccc([N+](=O)[O-])cc2)cc1 (stereo unspecified) | -66.5* | -17.3% | 3.1% | i | -34.9% | -1.6
O=C(c1ccc(Cl)cc1)N1CCN(CCOc2ccccc2)CC1 | -5.1 | 0.0% | -10.9% | i | -21.7% | 83.9*
Cc1cn([C@@H]2C[C@H](N=[N+]=N)[C@H](CO)O2)c(=O)[nH]c1=O | · | · | · | i | · | ·
SMILES | DRD3 antagonist | TGFb SMAD3 inh | ATXN2 expr inh | S2 tox | HepG2 tox | DRD3 agonist
Cc1ccc(-c2cnc(C(O)c3c(C)cccc3C)[nH]2)cc1 (stereo unspecified) | -54.7* | 0.1% | 7.3% | i | 8.8% | -11.8
Cc1ccc2oc(=O)cc(CN3CCN(C/C=C/c4ccccc4)CC3)c2c1 | -60.2* | 21.3% | -18.7% | i | 2.7% | -12.0
O=C(OCc1nnc(-c2ccccc2)o1)c1cc(S(=O)(=O)N2CCOCC2)c(Cl)cc1Cl | -55.3* | 8.1% | -13.8% | i | -56.5% | 0.8
Cc1cccc(N2CCN(C(=O)CCC(=O)NNc3nc4ccccc4c4nc(C)nn34)CC2C)c1 (stereo unspecified) | · | ? | · | · | -29.3% | -8.0
COCC1CCCN(Cc2ccc3c(c2)CN(C(=O)c2ccc(-n4cccn4)cc2)CCO3)C1 (stereo unspecified) | · | · | · | i | · | ·
Cc1ccc(C(=O)NNC(=O)CSc2nnc(-c3ccncc3)n2C)cc1 | -75.4* | 0.0% | 8.8% | i | -23.5% | -8.1
COc1ccc2[nH]c3c(=O)n(CCCCC(=O)NCCN4CCCC4)c(=S)[nH]c3c2c1 | -95.6* | -2.0% | 0.4% | i | -2.9% | -32.9
CC1=C(C(=O)N(C(C)C)C(C)C)CC(CC(=O)NCCCCc2ccccc2)C(=O)N1Cc1ccccc1 (stereo unspecified) | ? | ? | 0.0% | ? | -33.7% | -4.3
O=C(Cn1nnc(-c2ccc(CN3CCOCC3)cc2)n1)Nc1nc(-c2ccccc2)cs1 | ? | 12.6µM* | -9.9% | i | -43.9% | -12.8
COc1cc(CN2CCC(C(=O)NC(c3ccc(-c4ccccc4)cc3)c3cnccn3)CC2)cc(OC)c1 (stereo unspecified) | -53.6* | ? | ? | ? | 22.4µM* | -9.8
Cc1ccc(CNC(=O)CSc2nc3n[nH]c(C)c3c(=N)n2-c2ccccc2Cl)cc1 | · | ? | · | · | -19.0% | 5.7
Cc1c(CC(=O)N2CCCCC2)c(=O)oc2c(C)c3occ(C(C)(C)C)c3cc12 | · | 2.2% | · | · | -19.8% | -0.7
Cc1[nH]n(C(N)=S)c(=O)c1N=Nc1cccc([N+](=O)[O-])c1C | 0.0 | ? | · | i | 20µM* | 1.6
O=c1cc(CN2CCN(C/C=C/c3ccccc3)CC2)c2cc(O)ccc2o1 | -62.5* | -4.3% | -23.7% | i | -32.2% | -11.4
CCC(O)(CC)C(=O)N/N=C/c1cc(Br)cc(Br)c1O | -66.0* | ? | ? | i | -6.2% | -26.4
O=C(Nc1ccncc1)C1CCCN(S(=O)(=O)c2cccc3cccnc23)C1 (stereo unspecified) | -14.3 | -15.7% | ? | ? | -2.5% | -7.2
